Measured values published in paper PMC7862700, “An all-to-all approach to the identification of sequence-specific readers for epigenetic DNA modifications on cytosine”.

Assays:
Assay in all cases: DAPPL (digital affinity profiling via proximity ligation, sequencing); 10 mM Tris-HCl pH 7.5, 50 mM NaCl, 1 mM DTT, 4% glycerol, room temperature, 30 min; GST-TFs on glutathione beads, 16-mer random dsDNA library, 0.1% formaldehyde crosslink after washing; high values mean tight binding
FLI1 = molecular target: T1, FLI1 (Homo sapiens, UniProt Q01543 1-452); conditions: protein: recombinant; tags: N-terminal GST; dsDNA, one strand shown
T1 sequence: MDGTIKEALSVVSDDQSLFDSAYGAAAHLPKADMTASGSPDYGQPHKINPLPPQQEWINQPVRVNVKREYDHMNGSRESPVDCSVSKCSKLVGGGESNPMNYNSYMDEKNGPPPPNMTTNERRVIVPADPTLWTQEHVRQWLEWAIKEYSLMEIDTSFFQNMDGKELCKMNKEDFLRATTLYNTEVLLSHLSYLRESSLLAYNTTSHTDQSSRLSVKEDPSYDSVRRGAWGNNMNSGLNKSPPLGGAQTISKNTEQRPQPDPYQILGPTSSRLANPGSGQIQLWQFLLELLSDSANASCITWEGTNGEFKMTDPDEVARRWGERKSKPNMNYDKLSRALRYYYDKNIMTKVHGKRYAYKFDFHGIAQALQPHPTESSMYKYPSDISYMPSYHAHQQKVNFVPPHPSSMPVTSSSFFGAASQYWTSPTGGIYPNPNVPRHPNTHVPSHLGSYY
How it was run: (§1)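 Binding signal is defined as a hexamer's read frequency for one factor over its frequency for the tag-only sample. To obtain reads, GST-fused human transcription factors were expressed in yeast, captured on glutathione beads, barcoded with DNA and pooled with that sample. Pools met 200 nmole of a 16-mer random double-stranded DNA library in Tris/NaCl/DTT/glycerol buffer for 30 min at room temperature before washing, 0.1% formaldehyde crosslinking, proximity ligation (BsaI/T4 ligase, 1 h, 37 °C), PCR and Illumina NextSeq500 sequencing.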

ELK1 = molecular target: T2, ELK1 (Homo sapiens, UniProt P19419 1-428); conditions: protein: recombinant; tags: N-terminal GST; dsDNA, one strand shown
T2 sequence: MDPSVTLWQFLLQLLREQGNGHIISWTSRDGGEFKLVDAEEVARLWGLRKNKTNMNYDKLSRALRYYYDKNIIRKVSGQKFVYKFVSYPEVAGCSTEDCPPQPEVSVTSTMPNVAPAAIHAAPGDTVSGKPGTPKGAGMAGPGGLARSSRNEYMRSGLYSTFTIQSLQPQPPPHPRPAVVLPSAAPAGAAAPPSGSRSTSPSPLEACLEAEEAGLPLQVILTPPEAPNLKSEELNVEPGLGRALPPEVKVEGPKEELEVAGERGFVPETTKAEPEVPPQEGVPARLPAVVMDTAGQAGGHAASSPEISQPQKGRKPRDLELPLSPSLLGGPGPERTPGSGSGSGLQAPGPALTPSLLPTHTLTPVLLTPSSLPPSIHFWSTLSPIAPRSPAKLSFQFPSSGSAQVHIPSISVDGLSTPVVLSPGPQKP
How it was run: as §1

GABPA = molecular target: T3, GABPA (Homo sapiens, UniProt Q06546 1-454); conditions: protein: recombinant; tags: N-terminal GST; dsDNA, one strand shown
T3 sequence: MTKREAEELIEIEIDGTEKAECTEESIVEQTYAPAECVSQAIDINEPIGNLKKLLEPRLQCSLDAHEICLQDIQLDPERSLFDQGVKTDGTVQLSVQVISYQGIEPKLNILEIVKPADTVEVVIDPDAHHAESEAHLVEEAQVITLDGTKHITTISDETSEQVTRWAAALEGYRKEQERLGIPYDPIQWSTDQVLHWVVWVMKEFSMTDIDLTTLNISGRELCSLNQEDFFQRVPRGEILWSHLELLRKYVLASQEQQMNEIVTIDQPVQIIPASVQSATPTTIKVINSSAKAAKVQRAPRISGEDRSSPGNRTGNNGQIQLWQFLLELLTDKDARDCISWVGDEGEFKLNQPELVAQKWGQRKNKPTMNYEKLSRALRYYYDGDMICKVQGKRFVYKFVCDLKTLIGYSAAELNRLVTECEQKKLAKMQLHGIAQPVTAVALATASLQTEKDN
How it was run: as §1

ERG = molecular target: T4, ERG (Homo sapiens, UniProt P11308 1-479); conditions: protein: recombinant; tags: N-terminal GST; dsDNA, one strand shown
T4 sequence: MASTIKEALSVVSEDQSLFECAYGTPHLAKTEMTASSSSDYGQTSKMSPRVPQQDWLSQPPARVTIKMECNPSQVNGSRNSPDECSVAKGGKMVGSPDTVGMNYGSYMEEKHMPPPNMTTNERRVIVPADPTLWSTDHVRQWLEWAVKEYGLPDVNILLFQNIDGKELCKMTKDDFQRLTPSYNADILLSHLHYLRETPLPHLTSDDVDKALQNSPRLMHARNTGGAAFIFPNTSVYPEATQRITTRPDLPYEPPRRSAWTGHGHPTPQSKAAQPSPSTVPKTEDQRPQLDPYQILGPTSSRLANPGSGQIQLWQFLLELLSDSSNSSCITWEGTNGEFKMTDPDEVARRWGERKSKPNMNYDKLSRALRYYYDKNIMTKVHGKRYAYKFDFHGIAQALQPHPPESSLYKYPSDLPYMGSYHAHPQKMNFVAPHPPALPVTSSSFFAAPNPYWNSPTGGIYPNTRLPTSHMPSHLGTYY
How it was run: as §1

ELF1 = ELF1 (Homo sapiens, UniProt P32519 1-619); conditions: protein: recombinant; tags: N-terminal GST; dsDNA, one strand shown
ELF1, sequence (P32519 whole entry): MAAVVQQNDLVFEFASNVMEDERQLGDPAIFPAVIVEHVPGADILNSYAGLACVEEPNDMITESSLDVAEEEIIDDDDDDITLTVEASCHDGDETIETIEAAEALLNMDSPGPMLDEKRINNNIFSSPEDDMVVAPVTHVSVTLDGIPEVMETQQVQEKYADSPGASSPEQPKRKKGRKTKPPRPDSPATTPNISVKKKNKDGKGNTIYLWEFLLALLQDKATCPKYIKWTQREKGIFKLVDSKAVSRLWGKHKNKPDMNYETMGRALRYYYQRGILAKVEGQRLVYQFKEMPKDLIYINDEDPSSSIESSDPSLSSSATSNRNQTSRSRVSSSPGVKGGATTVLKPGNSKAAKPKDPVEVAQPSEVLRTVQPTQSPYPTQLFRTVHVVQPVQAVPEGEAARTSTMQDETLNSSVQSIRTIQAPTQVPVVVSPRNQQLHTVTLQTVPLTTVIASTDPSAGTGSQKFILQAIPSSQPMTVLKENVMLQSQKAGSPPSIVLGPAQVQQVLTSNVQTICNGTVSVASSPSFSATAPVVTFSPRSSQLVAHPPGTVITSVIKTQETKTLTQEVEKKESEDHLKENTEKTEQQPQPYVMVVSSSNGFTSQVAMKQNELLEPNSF
How it was run: as §1

EHF = molecular target: T5, EHF (Homo sapiens, UniProt Q9NZC4 1-300); conditions: protein: recombinant; tags: N-terminal GST; dsDNA, one strand shown
T5 sequence: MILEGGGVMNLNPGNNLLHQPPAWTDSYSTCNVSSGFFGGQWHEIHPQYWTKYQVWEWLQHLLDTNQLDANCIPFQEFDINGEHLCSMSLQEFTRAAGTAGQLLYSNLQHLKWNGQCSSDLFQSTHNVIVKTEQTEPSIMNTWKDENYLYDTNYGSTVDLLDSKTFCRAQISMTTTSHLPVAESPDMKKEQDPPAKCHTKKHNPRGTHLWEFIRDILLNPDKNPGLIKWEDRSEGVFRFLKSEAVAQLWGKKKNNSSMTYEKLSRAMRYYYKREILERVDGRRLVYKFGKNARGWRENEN
How it was run: as §1

SPI1 = SPI1 (Homo sapiens, UniProt P17947 1-270); conditions: protein: recombinant; tags: N-terminal GST; dsDNA, one strand shown
How it was run: as §1

SPIB = SPIB (Homo sapiens, UniProt Q01892 1-262); conditions: protein: recombinant; tags: N-terminal GST; dsDNA, one strand shown
SPIB, sequence (Q01892 whole entry): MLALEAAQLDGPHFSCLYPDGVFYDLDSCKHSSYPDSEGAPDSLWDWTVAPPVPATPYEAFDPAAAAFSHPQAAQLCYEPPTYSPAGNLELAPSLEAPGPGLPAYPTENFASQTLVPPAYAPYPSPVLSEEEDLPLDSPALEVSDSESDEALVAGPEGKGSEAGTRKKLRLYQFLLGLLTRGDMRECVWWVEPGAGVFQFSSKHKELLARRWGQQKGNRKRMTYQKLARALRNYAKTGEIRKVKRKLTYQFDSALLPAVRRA
How it was run: as §1

ELK3 = molecular target: T6, ELK3 (Homo sapiens, UniProt P41970 1-407); conditions: protein: recombinant; tags: N-terminal GST; dsDNA, one strand shown
T6 sequence: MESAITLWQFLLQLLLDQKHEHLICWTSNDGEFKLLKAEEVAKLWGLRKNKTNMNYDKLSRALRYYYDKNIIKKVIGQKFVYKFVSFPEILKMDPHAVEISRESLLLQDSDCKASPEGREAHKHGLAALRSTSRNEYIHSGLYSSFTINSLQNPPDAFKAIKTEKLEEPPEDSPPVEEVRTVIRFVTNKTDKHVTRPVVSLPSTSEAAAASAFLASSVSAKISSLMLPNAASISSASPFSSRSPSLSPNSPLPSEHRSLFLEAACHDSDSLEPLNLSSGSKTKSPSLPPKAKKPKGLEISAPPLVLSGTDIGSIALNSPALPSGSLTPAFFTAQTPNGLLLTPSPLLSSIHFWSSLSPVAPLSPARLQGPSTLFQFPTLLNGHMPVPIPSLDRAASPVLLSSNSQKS
How it was run: as §1

FEV = molecular target: T7, FEV (Homo sapiens, UniProt Q99581 1-238); conditions: protein: recombinant; tags: N-terminal GST; dsDNA, one strand shown
T7 sequence: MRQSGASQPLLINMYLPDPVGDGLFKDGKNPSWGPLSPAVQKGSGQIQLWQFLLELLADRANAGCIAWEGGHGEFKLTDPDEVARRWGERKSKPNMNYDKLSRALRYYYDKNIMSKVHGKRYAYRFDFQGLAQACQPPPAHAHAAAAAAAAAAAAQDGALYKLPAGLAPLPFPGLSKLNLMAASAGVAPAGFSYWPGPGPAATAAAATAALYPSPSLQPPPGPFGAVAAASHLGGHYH
How it was run: as §1

ETV5 = ETV5 (Homo sapiens, UniProt P41161 1-510); conditions: protein: recombinant; tags: N-terminal GST; dsDNA, one strand shown
ETV5, sequence (P41161 whole entry): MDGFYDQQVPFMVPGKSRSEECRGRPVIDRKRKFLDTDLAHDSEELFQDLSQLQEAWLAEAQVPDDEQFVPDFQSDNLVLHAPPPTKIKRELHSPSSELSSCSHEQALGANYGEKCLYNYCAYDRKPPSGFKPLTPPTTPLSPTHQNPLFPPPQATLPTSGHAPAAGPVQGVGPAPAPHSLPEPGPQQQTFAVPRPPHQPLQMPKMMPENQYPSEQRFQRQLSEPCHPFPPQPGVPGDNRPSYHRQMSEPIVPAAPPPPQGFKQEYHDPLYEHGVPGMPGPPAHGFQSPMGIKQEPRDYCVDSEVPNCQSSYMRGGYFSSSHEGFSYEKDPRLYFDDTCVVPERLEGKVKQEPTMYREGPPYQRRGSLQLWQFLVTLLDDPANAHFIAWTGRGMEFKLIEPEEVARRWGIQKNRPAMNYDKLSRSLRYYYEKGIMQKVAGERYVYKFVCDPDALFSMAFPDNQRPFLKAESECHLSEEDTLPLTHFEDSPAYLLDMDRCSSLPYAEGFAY
How it was run: as §1

HSF1 = HSF1 (Homo sapiens, UniProt Q00613 1-529); conditions: protein: recombinant; tags: N-terminal GST; chain copies: 3; dsDNA, one strand shown
HSF1, sequence (Q00613 whole entry): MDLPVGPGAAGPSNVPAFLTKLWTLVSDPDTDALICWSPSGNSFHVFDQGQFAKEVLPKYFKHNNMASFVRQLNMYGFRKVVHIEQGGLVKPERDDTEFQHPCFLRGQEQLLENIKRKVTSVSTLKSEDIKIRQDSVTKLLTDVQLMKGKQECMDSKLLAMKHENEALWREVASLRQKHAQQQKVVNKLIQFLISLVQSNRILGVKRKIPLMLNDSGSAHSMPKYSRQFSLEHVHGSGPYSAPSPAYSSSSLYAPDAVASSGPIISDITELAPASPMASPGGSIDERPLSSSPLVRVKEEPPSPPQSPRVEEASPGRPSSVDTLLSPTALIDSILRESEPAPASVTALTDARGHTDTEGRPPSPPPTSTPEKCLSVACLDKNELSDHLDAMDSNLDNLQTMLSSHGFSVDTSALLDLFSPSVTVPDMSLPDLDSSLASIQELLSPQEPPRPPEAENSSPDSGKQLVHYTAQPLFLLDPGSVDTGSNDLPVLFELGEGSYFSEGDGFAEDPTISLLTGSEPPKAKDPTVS
How it was run: as §1

SPIC = molecular target: T8, SPIC (Homo sapiens, UniProt Q8N5J4 1-248); conditions: protein: recombinant; tags: N-terminal GST; dsDNA, one strand shown
T8 sequence: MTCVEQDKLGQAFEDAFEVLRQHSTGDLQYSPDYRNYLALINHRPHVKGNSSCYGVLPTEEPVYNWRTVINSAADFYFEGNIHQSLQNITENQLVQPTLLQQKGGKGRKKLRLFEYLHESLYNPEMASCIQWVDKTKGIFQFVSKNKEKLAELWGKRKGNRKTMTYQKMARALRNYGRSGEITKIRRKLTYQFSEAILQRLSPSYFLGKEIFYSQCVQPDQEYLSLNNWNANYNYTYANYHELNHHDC
How it was run: as §1

ELF4 = ELF4 (Homo sapiens, UniProt Q99607 1-663); conditions: protein: recombinant; tags: N-terminal GST; dsDNA, one strand shown
ELF4, sequence (Q99607 whole entry): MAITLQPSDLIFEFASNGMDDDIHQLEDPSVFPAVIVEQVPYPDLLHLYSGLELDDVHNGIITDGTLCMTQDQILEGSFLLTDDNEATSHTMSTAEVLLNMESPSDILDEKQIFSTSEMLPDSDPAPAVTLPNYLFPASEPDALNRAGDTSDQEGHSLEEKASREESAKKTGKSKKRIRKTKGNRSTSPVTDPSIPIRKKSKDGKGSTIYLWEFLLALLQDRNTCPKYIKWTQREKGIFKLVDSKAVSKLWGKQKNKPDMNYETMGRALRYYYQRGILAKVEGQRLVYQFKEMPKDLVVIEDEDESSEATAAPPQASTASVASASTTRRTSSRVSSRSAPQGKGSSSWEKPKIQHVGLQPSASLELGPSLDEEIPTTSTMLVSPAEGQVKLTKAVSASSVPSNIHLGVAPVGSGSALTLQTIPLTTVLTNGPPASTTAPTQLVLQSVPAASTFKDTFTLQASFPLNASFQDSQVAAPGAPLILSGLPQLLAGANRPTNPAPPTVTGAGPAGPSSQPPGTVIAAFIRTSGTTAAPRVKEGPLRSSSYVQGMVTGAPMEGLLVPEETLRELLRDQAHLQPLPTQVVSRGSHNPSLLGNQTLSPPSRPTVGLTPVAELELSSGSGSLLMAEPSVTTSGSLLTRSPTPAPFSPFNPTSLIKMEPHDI
How it was run: as §1

ELK4 = molecular target: T9, ELK4 (Homo sapiens, UniProt P28324-2 1-405); conditions: protein: recombinant; tags: N-terminal GST; dsDNA, one strand shown
T9 sequence: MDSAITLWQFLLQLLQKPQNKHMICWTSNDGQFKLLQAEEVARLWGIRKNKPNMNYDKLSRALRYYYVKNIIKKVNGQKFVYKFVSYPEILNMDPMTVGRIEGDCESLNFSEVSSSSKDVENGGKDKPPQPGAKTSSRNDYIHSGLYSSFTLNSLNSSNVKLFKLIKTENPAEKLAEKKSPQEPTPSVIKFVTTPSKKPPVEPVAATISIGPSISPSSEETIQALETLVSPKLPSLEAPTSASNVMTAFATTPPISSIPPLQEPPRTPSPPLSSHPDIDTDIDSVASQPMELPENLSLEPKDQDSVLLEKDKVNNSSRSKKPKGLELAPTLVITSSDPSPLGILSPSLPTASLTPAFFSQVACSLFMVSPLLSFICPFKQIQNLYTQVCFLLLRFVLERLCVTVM
How it was run: as §1

ETV2 = molecular target: T10, ETV2 (Homo sapiens, UniProt O00321 1-342); conditions: protein: recombinant; tags: N-terminal GST; dsDNA, one strand shown
T10 sequence: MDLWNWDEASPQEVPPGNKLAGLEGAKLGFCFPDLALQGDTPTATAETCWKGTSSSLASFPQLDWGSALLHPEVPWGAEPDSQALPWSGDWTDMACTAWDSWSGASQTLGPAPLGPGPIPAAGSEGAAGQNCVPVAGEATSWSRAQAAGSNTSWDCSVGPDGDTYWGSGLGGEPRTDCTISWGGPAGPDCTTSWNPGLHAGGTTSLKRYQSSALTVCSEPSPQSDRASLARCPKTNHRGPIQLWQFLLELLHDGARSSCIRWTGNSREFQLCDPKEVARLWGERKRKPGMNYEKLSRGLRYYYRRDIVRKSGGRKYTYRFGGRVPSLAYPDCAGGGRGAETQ
How it was run: as §1

ELF3 = molecular target: T11, ELF3 (Homo sapiens, UniProt P78545 1-371); conditions: protein: recombinant; tags: N-terminal GST; dsDNA, one strand shown
T11 sequence: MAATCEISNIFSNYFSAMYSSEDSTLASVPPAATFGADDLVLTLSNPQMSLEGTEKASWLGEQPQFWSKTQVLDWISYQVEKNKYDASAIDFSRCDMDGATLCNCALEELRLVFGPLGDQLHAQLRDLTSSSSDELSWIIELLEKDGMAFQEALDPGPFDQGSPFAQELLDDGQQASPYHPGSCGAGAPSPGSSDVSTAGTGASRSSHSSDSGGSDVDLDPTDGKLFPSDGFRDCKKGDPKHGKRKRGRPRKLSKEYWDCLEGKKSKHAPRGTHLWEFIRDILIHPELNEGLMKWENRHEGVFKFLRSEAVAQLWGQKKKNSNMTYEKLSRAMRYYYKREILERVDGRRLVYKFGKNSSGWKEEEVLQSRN
How it was run: as §1

CRX = CRX (Homo sapiens, UniProt O43186 1-299); conditions: protein: recombinant; tags: N-terminal GST; dsDNA, one strand shown
CRX, sequence (O43186 whole entry): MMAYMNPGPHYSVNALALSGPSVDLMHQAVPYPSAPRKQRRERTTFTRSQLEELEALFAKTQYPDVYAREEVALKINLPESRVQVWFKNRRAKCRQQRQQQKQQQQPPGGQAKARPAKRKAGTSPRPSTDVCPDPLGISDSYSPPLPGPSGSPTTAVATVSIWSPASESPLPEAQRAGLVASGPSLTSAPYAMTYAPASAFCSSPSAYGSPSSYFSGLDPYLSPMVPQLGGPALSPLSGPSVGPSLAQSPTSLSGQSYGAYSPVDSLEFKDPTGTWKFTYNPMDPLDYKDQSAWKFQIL
How it was run: as §1

ETV1 = ETV1 (Homo sapiens, UniProt P50549 1-477); conditions: protein: recombinant; tags: N-terminal GST; dsDNA, one strand shown
ETV1, sequence (P50549 whole entry): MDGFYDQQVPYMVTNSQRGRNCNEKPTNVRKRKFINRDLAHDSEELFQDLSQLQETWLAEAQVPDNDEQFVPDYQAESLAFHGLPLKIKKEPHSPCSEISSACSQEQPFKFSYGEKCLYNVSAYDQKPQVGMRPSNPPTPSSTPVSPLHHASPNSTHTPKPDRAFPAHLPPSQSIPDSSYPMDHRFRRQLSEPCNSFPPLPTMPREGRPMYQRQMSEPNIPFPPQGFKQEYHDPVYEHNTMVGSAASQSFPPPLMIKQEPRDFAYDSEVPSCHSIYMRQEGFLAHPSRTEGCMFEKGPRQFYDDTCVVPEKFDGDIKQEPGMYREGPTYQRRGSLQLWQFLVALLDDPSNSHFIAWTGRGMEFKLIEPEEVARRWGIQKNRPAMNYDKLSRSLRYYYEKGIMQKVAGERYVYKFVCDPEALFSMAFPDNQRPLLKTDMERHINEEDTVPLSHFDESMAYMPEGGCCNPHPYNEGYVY
How it was run: as §1

Sequence: TATATC
- binding signal (FLI1): 1.6 fold enrichment (6-mer frequency, TF over GST control)
- binding signal (ELK1): 1.62 fold enrichment (6-mer frequency, TF over GST control)
- binding signal (GABPA): 1.55 fold enrichment (6-mer frequency, TF over GST control)
- binding signal (ERG): 1.48 fold enrichment (6-mer frequency, TF over GST control)
- binding signal (ELF1): 1.58 fold enrichment (6-mer frequency, TF over GST control)
- binding signal (EHF): 1.59 fold enrichment (6-mer frequency, TF over GST control)
- binding signal (SPI1): 1.54 fold enrichment (6-mer frequency, TF over GST control)
- binding signal (SPIB): 1.67 fold enrichment (6-mer frequency, TF over GST control)
- binding signal (ELK3): 1.42 fold enrichment (6-mer frequency, TF over GST control)
- binding signal (FEV): 1.58 fold enrichment (6-mer frequency, TF over GST control)
- binding signal (ETV5): 1.6 fold enrichment (6-mer frequency, TF over GST control)
- binding signal (HSF1): 1.33 fold enrichment (6-mer frequency, TF over GST control)
- binding signal (SPIC): 1.67 fold enrichment (6-mer frequency, TF over GST control)
- binding signal (ELF4): 1.58 fold enrichment (6-mer frequency, TF over GST control)
- binding signal (ELK4): 1.53 fold enrichment (6-mer frequency, TF over GST control)
- binding signal (ETV2): 1.54 fold enrichment (6-mer frequency, TF over GST control)
- binding signal (ELF3): 1.36 fold enrichment (6-mer frequency, TF over GST control)
- binding signal (CRX): 1.67 fold enrichment (6-mer frequency, TF over GST control)
- binding signal (ETV1): 1.54 fold enrichment (6-mer frequency, TF over GST control)
